Compound activity as filed in PubChem.
CBFb-RUNX1 inh = blocks binding between human CBF-beta and RUNX1. AlphaScreen CBFb-His/RUNX1-biotin binding, biochemical. Potency, µM (titrated, usually from 59.8 µM), inactives show at the highest dose activity, negative = inhibition, most hits filed as inhibitors. 230,000 tested, under 10 active. AID 1477; further: % of control where 0% means no effect
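Proteins preincubated together for 20 min at RT before compound addition; 15 min later, nickel and streptavidin beads were added and left 90 min prior to AlphaScreen measurement.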
Tau fibril FP = tau fibrillization inhibition (FP) | P10636 | K18 P301L tau heparin fibrillization, Alexa594 FP, 6 h | Potency, µM (series often up to 57.7 µM), without a hit: top-dose activity, negative = inhibition, most hits filed as inhibitors | actives 0.39% (n = 280,000) | AID 1468; further: potency means the concentration at half of the fitted maximal effect; on the % scale 0 is the no-effect control and ±100 the full control effect; nearly all actives have a fitted effect of over 55% in size
Target sequence (P10636 561-689 P618L limits assumed): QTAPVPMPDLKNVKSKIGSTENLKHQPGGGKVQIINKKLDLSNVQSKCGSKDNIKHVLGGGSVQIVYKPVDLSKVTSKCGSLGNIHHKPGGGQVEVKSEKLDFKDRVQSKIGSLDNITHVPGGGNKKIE
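K18 P301L tau (15 uM unlabeled/0.24 uM Alexa 594-labeled, final) + compound + heparin 20 uM final; 100 mM NaOAc pH 7; 6 hr 37 C; ThT 30 uM final added, 1 hr RT; FP ex 555/em 632 nm.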
Tau fluor cs = counter-screen for tau fibril formation inhibitors | Potency, µM (top dose mostly 57.7 µM), inactives show top-dose activity change, negative = decrease | actives 0.93% (n = 280,000) | tau K18 P301L Alexa594 fluorescence, heparin fibrillization; further: potency means the concentration at half of the fitted maximal effect; on the % scale 0 is the no-effect control and ±100 the full control effect; nearly all actives have a fitted effect of over 55% in size
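Human K18 P301L tau (15 uM unlabeled plus 0.24 uM Alexa 594-labeled, final) in 100 mM sodium acetate pH 7 was mixed with compound and 20 uM heparin and incubated 6 hr at 37 C.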
KDM4E inh = JMJD2E (human) inhibition. JMJD2E catalytic domain, FDH-coupled NADH fluorescence (FDH is formaldehyde dehydrogenase). AID 2147. Potency, µM (highest dose often 57.1 µM), for the others: top-dose activity change, negative = inhibition, usual class: inhibitors. actives 1.6% (n = 230,000); active means well fitted inhibition curve with a large enough effect, not every such curve was filed as active; inconclusive means small, poorly fitted or top-dose-only effect, or another doubt; inactive means no such curve, though single readings can be large or run the other way;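 further: potency means the concentration at half of the fitted maximal effect; 0% = wells with enzyme and -100% = buffer wells without enzyme; nearly all actives have a fitted effect of over 50% in size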
Target sequence (B2RXH2 1-337 limits assumed): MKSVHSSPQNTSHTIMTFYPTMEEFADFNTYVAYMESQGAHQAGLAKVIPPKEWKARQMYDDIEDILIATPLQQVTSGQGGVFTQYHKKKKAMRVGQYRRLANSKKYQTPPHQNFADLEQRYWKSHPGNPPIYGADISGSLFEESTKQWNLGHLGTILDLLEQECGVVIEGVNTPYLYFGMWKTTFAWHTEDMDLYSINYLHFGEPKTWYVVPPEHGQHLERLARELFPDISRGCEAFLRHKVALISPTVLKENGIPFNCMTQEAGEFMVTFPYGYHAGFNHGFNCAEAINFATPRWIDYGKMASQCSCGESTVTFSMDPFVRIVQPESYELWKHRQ
Tau fibril ThT = blocks human tau fibril formation measured by thioflavin T. P10636. recombinant tau K18 P301L (four-repeat tau fragment), heparin-induced fibrillization, ThT fluorescence. Potency, µM (highest dose often 57.4 µM), for the others: top-dose activity, negative = inhibition, most hits filed as inhibitors. actives 2.1% (n = 270,000); further: potency means the concentration at half of the fitted maximal effect; on the % scale 0 is the no-effect control and ±100 the full control effect; nearly all actives have a fitted effect of over 55% in size
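K18 P301L tau (15 uM + 0.24 uM Alexa 594-tagged), heparin 20 uM, NaOAc pH 7, 6 h 37 C; ThT 30 uM, 1 h RT, ex 450/em 510 nm.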
Lamin A splicing = changes lamin A minigene splicing in HeLa cells. AID 1487. Potency, µM (doses to about 46.1 µM), without a hit: at the highest dose ratio change, negative = inhibition, actives largely listed as inhibitors. HeLa LMNA splicing GFP/RFP minigene ratio, 48 h. actives 0.01% (n = 200,000); active means well fitted inhibition curve with a large enough effect in the signal ratio, with a control signal flat, not every such curve was filed as active; inconclusive means small, poorly fitted or top-dose-only effect, or effect the other way, or a change in a side signal; the % refers to the signal ratio; further: potency means the concentration at half of the fitted maximal effect; on the % scale 0 is the no-effect control and ±100 the full control effect
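S3 HeLa stable clones carrying a lamin A-EGFP splicing minigene plus DsRed2 were seeded at 600 cells/well in Opti-MEM with 2% FBS, pin-dosed and incubated 48 h at 37°C. Acumen cytometry (488 nm) gave the GFP/RFP total-intensity ratio.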
* marks the source's active call; other numbers are inactive results; u = inconclusive; x = not tested or not shown; [ ] = remark or other dose. A selection: hits, their analogues and other compounds. The true share with any hit is near 3.2%. Unless noted, the call rests on the fitted dose curve; in most records, active means well fitted curve in the direction sought with a large enough effect; inconclusive means small, poorly fitted or top-dose-only effect, or another doubt; inactive means no such curve, though single readings can be large; an effect the other way counts as inactive or inconclusive.

SMILES	CBFb-RUNX1 inh	Tau fibril FP	Tau fluor cs	KDM4E inh	Tau fibril ThT	Lamin A splicing
COc1cc(/C=C/C(=O)N2CCC=CC2=O)cc(OC)c1OC	19%	u	-21%	-21%	8.9µM*	x
Cc1cc(/C=C2/NC(=O)N(Cc3ccccc3F)C2=O)c(C)n1C(C)C	-29%	12%	-25%	18µM*	u	u
N#C/C(=C/c1cc[nH]c1)C(N)=S	-9%	3%	-24%	2%	u	11%[46 µM]
CC(=C\c1ccco1)/C=C1/SC(=S)N(CC(=O)O)C1=O	12%	u	u	-2%	4µM*	x
CCNC(=O)CCC(N)C(=O)O (centres undefined)	x	5%	-5%	1%	-2%	-6%
O=C(N/N=C/c1cccnc1)c1cccc(S(=O)(=O)Nc2cccc(Cl)c2)c1	-25%	9%	-4%	-10%	-4%	-21%[46 µM]
Cc1ccc(-c2cn3c(n2)sc2cc(C(=O)NCCCc4ccccc4)ccc23)c(C)c1	x	-8%	-14%	x	11%	-4%[46 µM]
CC1=[N+](C)c2ccc3ccccc3c2C1(C)C	x	1%	u	u	14µM*	u
CCCCCCC(=O)N(O)C1CC(=O)N(c2ccc(Br)cc2)C1=O (centres undefined)	2%	10%	2%	-13%	u	u
O=c1cc(-c2ccccc2)oc2cc(O)cc(O)c12	6%[21.7 µM]	u	-14%	u	u	u
Cc1ccc(C2Nc3ccc4ccccc4c3C3=C2C(=O)CC(C)(C)C3)o1 (centres undefined)	17%	9%	u	u	u	u
Fc1ccc(C2CC(c3ccco3)=NN2c2ccccc2)cc1 (centres undefined)	-3%	4%	4%	4%	1%	15%
CCOC(=O)c1ccc(NC(=O)Nc2ccc(F)cc2)cc1	0%	u	u	3%	u	2%
COC(=O)C1=C(C)N(C(C)C)C(=O)C1(NC(=O)c1ccc(C(C)(C)C)cc1)C(F)(F)F (centres undefined)	x	-3%	-15%	x	-10%	x
COc1ccccc1NC(c1cccnc1)c1ccc2cccnc2c1O (centres undefined)	x	-11%	-14%	11µM*	u	u
O=C(NCc1ccco1)C1CCN(C(=O)N2CCOc3ccc(Cl)cc32)CC1	x	u	u	x	20µM*	12%[46 µM]
O=C(CCl)Nc1ccc(N=Nc2ccccc2)cc1	4%	-15%	u	u	5µM*	u
Cc1ccc2nc(-c3ccc(O)cc3)c(Nc3ccc4c(c3)OCCO4)n2c1	-22%	16%	25µM*[quencher]	u	u	-14%
Cc1cc(C)c2c(CC(=O)Nc3c(C(=O)Nc4ccc(Cl)cc4)oc4ccccc34)coc2c1	x	u	-13%	x	14%	x
O=C(/C=C\Nc1ccc2c(c1)OCO2)c1ccc(Cl)s1	0%	-4%	-17%	-12%	2.8µM*	x
Cc1cccc(OCc2nc(CC(=O)Nc3ccc(C)c(C)c3)cs2)c1	x	-11%	-16%	x	-8%	-2%[46 µM]
Cn1c(=O)c(CCc2ccccc2)nc2cnc(N3CCOCC3)nc21	x	x	x	x	x	-2%
Oc1ccc(-c2csc(-c3ccccc3)n2)cc1O	-25%	-2%	16µM*[quencher]	u	10µM*	u
CCCCN(CC)c1nc(N)c2c(N)nc(OCC)cc2c1C#N	14%	12%	16µM*[quencher]	u	u	0%
O=C1CC(Nc2ccc(N3CCOCC3)cc2)C(=O)N1c1ccccc1 (centres undefined)	-7%	-5%	-19%	-29%	16µM*	-1%
O=C(NCc1ccco1)c1ccc2nc3sc4c(c3c(=O)n2c1)CCCC4	15%	22µM*	-22%	u	14µM*	2%
